Assay results: PubChem BioAssay
A number with no mark means an inactive call. No rule for the calls is given here.

Biological target: Pantothenate synthetase (Mycobacterium tuberculosis (strain ATCC 25618 / H37Rv)) (UniProt P9WIL5)
Assay: Recombinant Mtb pantothenate synthetase (PanC) inhibitors, coupled enzyme, confirmatory (AID 375);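 also: 0% = full reaction with vehicle and 100% = no enzyme background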
Conditions: coupled enzyme assay; at 10 µM, active compounds read high

Sequence of Pantothenate synthetase (Mycobacterium tuberculosis (strain ATCC 25618 / H37Rv)) (P9WIL5 whole entry, looked up): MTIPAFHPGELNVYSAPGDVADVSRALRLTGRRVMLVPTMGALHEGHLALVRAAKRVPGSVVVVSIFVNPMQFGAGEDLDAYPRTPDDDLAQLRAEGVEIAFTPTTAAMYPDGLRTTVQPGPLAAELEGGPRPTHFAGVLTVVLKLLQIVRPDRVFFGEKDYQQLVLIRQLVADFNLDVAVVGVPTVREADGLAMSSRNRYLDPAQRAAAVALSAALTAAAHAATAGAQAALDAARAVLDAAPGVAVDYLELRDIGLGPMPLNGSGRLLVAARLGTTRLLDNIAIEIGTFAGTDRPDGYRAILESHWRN

**Q.** How did the inhibition turn out when `CCCCNC(=O)c1nc2ncc(Br)cn2n1` was run?
**A.** Its inhibition is 2%.

**Q.** Which inhibition does the source give for `CCOc1ccc(NCc2nnc(SCC(=O)Nc3cc(C)on3)n2-c2ccccc2OC)cc1` here?
**A.** Its inhibition is 13%.

**Q.** For `CC1Cc2nc(SCC(=O)Nc3nccs3)n(C)c(=O)c2S1` (stereo not given), which inhibition is on record?
**A.** Its inhibition is 0%.

**Q.** `Cc1c2c(nc3nc4ccccc4n13)CC(C)(C)CC2=O` was tested. Which inhibition did it give?
**A.** The inhibition was 8%.

**Q.** `COCCn1c(SCC(=O)Nc2nnc(C)s2)nnc1-c1c[nH]c2ccccc12` was tested. Which inhibition did it give?
**A.** Its inhibition is 0%.

**Q.** Which inhibition does the source give for `COC(=O)CSC1=C(C#N)C(c2ccc(F)cc2)CC(=O)N1` (stereo not given) here?
**A.** The inhibition was 0%.

**Q.** Which inhibition does the source give for `CC(=O)Nc1ccc(S(=O)(=O)N2CCC(c3nc4ccccc4[nH]3)CC2)cc1` here?
**A.** Its inhibition is 0%.

**Q.** `COC(=O)c1ccc(CSc2nc3ccccc3s2)o1` was tested. Which inhibition did it give?
**A.** Its inhibition is 0%.

**Q.** Which inhibition does the source give for `CCCCCc1c(O)nc(SCC(=O)NCC2CCCO2)[nH]c1=O` (stereo not given) here?
**A.** Its inhibition is 6%.

**Q.** `CC(=O)Nc1ccc2nc(-c3cccnc3)[nH]c2c1` was tested. Which inhibition did it give?
**A.** Its inhibition is 0%.

**Q.** `COc1ccc(-n2c(Cc3cccn3C)nnc2SCC(=O)Nc2cccc(Cl)c2)cc1` was tested. Which inhibition did it give?
**A.** The inhibition was 2%.

**Q.** Which inhibition does the source give for `Cc1cc(NC(=O)COc2cccc(C)c2C)no1` here?
**A.** The inhibition was 0%.

**Q.** For `CSC1=C(C#N)C(c2ccc(C)cc2)C2=C(CCCC2=O)N1` (stereo not given), which inhibition is on record?
**A.** The inhibition was 0%.

**Q.** For `O=C(NC(NC1CCS(=O)(=O)C1)C(=O)c1cccs1)c1ccccc1` (stereo not given), which inhibition is on record?
**A.** The inhibition was 1%.

**Q.** How did the inhibition turn out when `O=C(O)c1ccc2c(c1)C(=O)N(c1ccc(Cl)cn1)C2=O` was run?
**A.** Its inhibition is 8%.

**Q.** For `CCN(CC)C(=O)c1ccc(NS(=O)(=O)c2ccccc2)cc1`, which inhibition is on record?
**A.** Its inhibition is 0%.

**Q.** For `Cc1oc(-c2cccc(Cl)c2)nc1CN1CCC(C(=O)N2CCN(c3ccccc3F)CC2)CC1`, which inhibition is on record?
**A.** Its inhibition is 2%.

**Q.** Which inhibition does the source give for `CCOC(=O)c1nnn(-c2nonc2N)c1CN1CCc2ccccc2C1` here?
**A.** Its inhibition is 2%.

**Q.** Which inhibition does the source give for `Cn1c(=O)c2c(nc(NCc3ccco3)n2C/C=C/c2ccccc2)n(C)c1=O` here?
**A.** Its inhibition is 0%.

**Q.** `COc1ccccc1CNC(=O)Nc1cccs1` was tested. Which inhibition did it give?
**A.** The inhibition was 0%.

**Q.** Which inhibition does the source give for `Cc1nc2nc(-c3cccnc3)nn2c(C)c1Cl` here?
**A.** The inhibition was 0%.

**Q.** With `CCc1nc(N)nc(N)c1-c1ccc(Cl)cc1` as the molecule, how does the inhibition read?
**A.** Its inhibition is 0%.

**Q.** How did the inhibition turn out when `CCOc1ccc(NC(=O)c2ccncc2)cc1` was run?
**A.** Its inhibition is 0%.

**Q.** With `O=C(c1ccco1)N1CCN(S(=O)(=O)c2ccc(Oc3ccccc3)cc2)CC1` as the molecule, how does the inhibition read?
**A.** Its inhibition is 0%.

**Q.** With `Cc1cccc(N2CCN(C(=O)c3ccc(NS(=O)(=O)c4c(C)noc4C)cc3)CC2)c1C` as the molecule, how does the inhibition read?
**A.** The inhibition was 0%.

**Q.** With `Cc1nc2ccc(S(=O)(=O)NCC(=O)N3CCc4ccccc4C3)cc2s1` as the molecule, how does the inhibition read?
**A.** The inhibition was 2%.

**Q.** How did the inhibition turn out when `O=C(c1cccs1)c1cn(CC(=O)N2CCc3ccccc3C2)c2ccccc12` was run?
**A.** Its inhibition is 2%.

**Q.** Which inhibition does the source give for `O=C(c1cc2n(n1)C(C(F)(F)F)CC(c1ccc(Cl)cc1)N2)N1CCCC1` (stereo not given) here?
**A.** The inhibition was 5%.

**Q.** For `O=C(Sc1nnnn1C1CCCCC1)c1cccs1`, which inhibition is on record?
**A.** The inhibition was 0%.

**Q.** For `COc1ccccc1OCCOCCn1cnc2ccccc2c1=O`, which inhibition is on record?
**A.** Its inhibition is 0%.

**Q.** With `COc1ccc(C2CC(=O)c3c(C)nc(N4CCN(c5ccccc5)CC4)nc3C2)cc1` (stereo not given) as the molecule, how does the inhibition read?
**A.** The inhibition was 0%.

**Q.** How did the inhibition turn out when `COc1ccc(C(=O)Nc2cccnc2)cc1C(=O)Nc1cccnc1` was run?
**A.** Its inhibition is 0%.

**Q.** For `COCCn1c(-c2ccc(OC)c(OC)c2)nc2ccccc21`, which inhibition is on record?
**A.** Its inhibition is 0%.

**Q.** With `CCCCNC(=O)CN(C1CCCCC1)S(C)(=O)=O` as the molecule, how does the inhibition read?
**A.** The inhibition was 8%.

**Q.** For `COc1ccc(Cc2nn3c(-c4cc(OC)c(OC)c(OC)c4)nnc3s2)cc1`, which inhibition is on record?
**A.** Its inhibition is 0%.

**Q.** Which inhibition does the source give for `O=S(=O)(Cc1ccccc1)N1CCN(Cc2ccccc2)CC1` here?
**A.** Its inhibition is 5%.

**Q.** With `COc1ccc(C(=O)NCCc2nnc(SCc3nc4ccccc4c(=O)[nH]3)n2C)cc1` as the molecule, how does the inhibition read?
**A.** Its inhibition is 0%.

**Q.** With `Cc1cc(C)n2nc(S(=O)(=O)N(C)c3ccccc3)nc2n1` as the molecule, how does the inhibition read?
**A.** Its inhibition is 0%.

**Q.** For `CN(C(=O)c1ccc2c(=O)n3c(nc2c1)CCCCC3)c1ccccc1`, which inhibition is on record?
**A.** The inhibition was 4%.

**Q.** Which inhibition does the source give for `C=CCn1c(=O)c(C(=O)Nc2ccccc2C(=O)OCC)c(O)c2ccccc21` here?
**A.** The inhibition was 0%.
